Screening results: PubChem, National Center for Advancing Translational Sciences (NCATS)
ELG1 repair inh: qHTS screen for small molecules that inhibit ELG1-dependent DNA repair in human embryonic kidney (HEK293T) cells expressing luciferase-tagged ELG1 | 2.3% of 330,000 active | Potency, µM (doses to about 46.1 µM), for inactives: at the top dose activity change, negative = inhibition, actives largely listed as inhibitors | AID 504467, 2011 | HEK293T ELG1-luciferase reporter, luminescence, 16 h; DNA damage induced by 5-fluorouridine; further: potency means the concentration at half of the fitted maximal effect; nearly all actives have a fitted effect of over 55% in size
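Step one: seed 2,000 cells per well. Step two: pin-transfer compound or DMSO alongside 5-fluorouridine. Step three: incubate 16 hr, 37 °C, 5% CO2. Step four: add ONE-Glo, wait 30 min, read luminescence.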
HT1080 IDH1KD tx: qHTS for induction of synthetic lethality in tumor cells producing 2HG: qHTS for the HT-1080-IDH1KD cell line | Potency, µM (doses to about 46.1 µM), inactives show at the top dose activity, negative = toxicity, usual class: cytotoxic | 2% of 360,000 active | AID 686971, 2013 | HT-1080 IDH1 knockdown viability, ATP luminescence, 48 h;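 further: potency means the concentration at half of the fitted maximal effect; 0% = DMSO wells and -100% = cell-free medium wells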
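HT-1080-IDH1KD cells (IDH1 knocked down), 750/well in RPMI with 5% FBS, treated with compound 48 h at 37 degrees C. Viability by CellTiter-Glo luminescence, normalised to DMSO and no-cell wells; concentration-response curves classed.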
DT40 TDP1 CPT: qHTS for Inhibitors of human tyrosyl-DNA phosphodiesterase 1 (TDP1): qHTS in cells in presence of CPT; 12% of 420,000 active; chicken DT40 Tdp1-/-;hTDP1 cells + 20 nM CPT, ATP luminescence, 48 h; Potency, µM (top dose mostly 46.2 µM), for inactives: at the top dose activity change, negative = growth inhibition, actives largely listed as inhibitors; AID 686979, 2013; further: potency means the concentration at half of the fitted maximal effect; nearly all actives have a fitted effect of over 55% in size
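Chicken DT40 Tdp1-/- cells stably complemented with human TDP1 were seeded at 400 cells/well in medium containing 20 nM camptothecin, exposed to pin-transferred compounds, and grown at 37 °C for at least 48 hr. Viability was read as ATP luminescence.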
IL1B secr inh: qHTS for Inhibitors of Inflammasome Signaling: IL-1-beta AlphaLISA Primary Screen | 4.7% of 360,000 active | AID 743279, 2014 | activity change, % at 57.5 µM | THP-1 LPS/ATP IL-1B secretion, AlphaLISA, 16 h; hits give low values; in the data active means activity change below about -50%; inconclusive means mostly about -30% to -49%
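Secreted IL-1B measured by AlphaLISA bead assay after 16 h compound exposure of THP-1 cells; compounds (final up to 57.5 uM) added 1 h before LPS (250 ng/mL) and ATP (1.25 mM) stimulation; lower signal means less secretion.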
HT1080NT lethal: qHTS for induction of synthetic lethality in tumor cells producing 2HG: qHTS for the HT-1080-NT fibrosarcoma cell line; 1.6% of 360,000 active; Potency, µM (doses to about 46.1 µM), for the others: at the top dose activity, negative = less viability, most hits filed as cytotoxic; HT-1080-NT fibrosarcoma viability, CellTiter-Glo ATP luminescence, 48 h;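 further: NT is the 2HG producing partner of a matched IDH1 knockdown line; potency means the concentration at half of the fitted maximal effect; 0% = DMSO-treated cells and -100% = media-only wells without cells; nearly all actives have a fitted effect of over 55% in size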
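Luminescent CellTiter-Glo readout after 48 hours of compound exposure at 37 degrees C defined viability of HT-1080-NT cells. Activity was normalized to DMSO wells and cell-free media wells; concentration-response curves were fitted and assigned curve classes.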
DT40 TDP1 no CPT: qHTS for Inhibitors of human tyrosyl-DNA phosphodiesterase 1 (TDP1): qHTS in cells in absence of CPT; DT40 Tdp1-/- hTDP1 cells, no CPT, ATP luminescence, 48 h; Potency, µM (titrated, usually from 46.2 µM), without a hit: at the highest dose activity change, negative = growth inhibition, actives largely listed as inhibitors; 15% of 420,000 active; further: potency means the concentration at half of the fitted maximal effect; nearly all actives have a fitted effect of over 55% in size
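DT40 Tdp1-/-;hTDP1 cells, no CPT (DMSO vehicle only), 400 cells/well; compounds pin-transferred; ≥48 hr, 37 °C; CellTiter-Glo 30 min RT dark, luminescence read.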
Numbers without * were called inactive; u = inconclusive; x = no result shown; [ ] = dose if it differs, or a comment. Only some compounds are listed: those with a hit (about 19% of all), similar ones and a draw of the others. Unless noted, the call rests on the fitted dose curve; in most records, active means well fitted curve in the direction sought with a large enough effect; inconclusive means small, poorly fitted or top-dose-only effect, or another doubt; inactive means no such curve, though single readings can be large; an effect the other way counts as inactive or inconclusive. Unless noted, on the % scale 0 is the no-effect control and ±100 the full control effect.

SMILES	ELG1 repair inh	HT1080 IDH1KD tx	DT40 TDP1 CPT	IL1B secr inh	HT1080NT lethal	DT40 TDP1 no CPT
COc1ccc2cc3cc(C(=O)NC4CC4)sc3nc2c1	u	-21%	23µM*	0	-20%	18µM*
CCN(CC)C(=O)Oc1ccc(Br)c2ccccc12	-9%	-15%	u	0	-5%	u
OCC[C@H]1C[C@H](O)[C@@H](O)[C@]2(OCc3ccccc32)O1	10%	4%	-26%	5	4%	2%
COc1ccc(-c2cc(=O)c3cc(OCC(=O)OC(C)C)ccc3o2)cc1	x	x	9%	x	x	-24%
Nc1nc(=O)n(C2CCCCO2)cc1Br (stereo not given)	x	10%	-4%	3	9%	13%
COC(=O)[C@]12CCCCC=C1N(Cc1ccc(Cl)cc1Cl)C(=O)[C@H](CC(=O)NCc1cccc(C(F)(F)F)c1)C2	x	u	u	-4	u	u
CCN(C(=O)C1CCC(CNS(=O)(=O)c2cccc3nsnc23)CC1)c1ccccc1 (stereo not given)	x	x	u	x	x	23µM*
COc1cccc(-c2nc(NCc3cccnc3)c3ccccc3n2)c1O	u	-25%	2%	34	-11%	-21%
Cc1ccc(-n2nc(C)c3c(C)c(CCC(=O)NCC4CCCO4)c(=O)n(C)c32)cc1 (stereo not given)	u	8%	u	4	9%	23µM*
CCOc1ccc(N(Cc2ccccc2)C(=O)c2nc(SC)ncc2Cl)cc1	x	x	13µM*	x	x	6.5µM*
COc1ccc(NC(=O)c2oc3ccccc3c2NC(=O)c2cc(OC)c(OC)c(OC)c2)cc1	x	x	21µM*	x	x	12µM*
COc1ccc(NS(=O)(=O)c2ccc(NC(=S)NCC3CCCO3)cc2)cc1 (stereo not given)	19%	-17%	15µM*	48	-5%	u
O=[N+]([O-])c1ccc(Nc2nc(NC3CCCCC3)nc(N3CCCC3)n2)cc1	u	17%	26µM*	-24	7%	23µM*
COc1cc2c(cc1OC)C(C)N(C(=S)NC(=O)c1ccccc1)CC2 (stereo not given)	u	-8%	u	30	-24%	21µM*
CCOC(=O)c1ccc(N2C(=O)C=CC2=O)cc1	-1%	-12%	0.82µM*	-89*	u	1µM*
Oc1[nH]c2ccccc2c1N=NC(=S)NCCc1ccccc1	-29%	u	16µM*	-2	-11%	u
COc1cc(/C=C2/SC(=S)N(CCC(=O)Nc3ccc(C(=O)O)cc3)C2=O)cc(OC)c1OC	3%	-2%	9%	u	-7%	13%
COc1ccccc1NC(=O)Cn1c(=O)n(Cc2ccccc2)c(=O)c2sc3ccccc3c21	x	x	-10%	x	x	-12%
O=C(NCCSCc1cccc(Cl)c1)C1CCN(S(=O)(=O)Cc2ccccc2)CC1	x	x	-6%	x	x	-30%
CC(C)C[C@H]1CNC(=O)C(=O)N1C[C@@H]1CCCN1C[C@H](CC(C)C)N1C[C@H](Cc2ccccc2)N(CCc2ccccc2)C(=O)C1=O	x	8%	u	-6	-13%	u
CCOc1cc2[nH]c(=O)n(Cc3ccc(C(=O)N4CCN(c5cccc(Cl)c5)CC4)cc3)c(=O)c2cc1OCC	x	x	3.7µM*	x	x	2.6µM*
O=C1C[C@H]2C=CCc3cccc(c32)CN1Cc1ccc(Br)cc1	x	x	u	x	x	11µM*
CCOC(=O)c1csc(NC(=O)CCS(=O)(=O)c2ccc(Cl)cc2)n1	x	-6%	u	-12	-1%	18µM*
O=S(=O)(NCCS(=O)(=O)N1CCN(c2cccc(Cl)c2)CC1)c1ccc(F)cc1	x	x	-51%	x	x	21µM*
Fc1ccc(CN2CCCN(Cc3nc(-c4ccc5c(c4)OCO5)no3)CC2)cc1	-4%	3%	u	-11	-12%	u
SMILES	ELG1 repair inh	HT1080 IDH1KD tx	DT40 TDP1 CPT	IL1B secr inh	HT1080NT lethal	DT40 TDP1 no CPT
O=C(CCn1nc(-c2ccc(Cl)cc2)ccc1=O)N1CCN(c2ccccc2)CC1	u	0%	u	-4	-8%	u
c1ccc(OCCN2CCNCC2)cc1	x	11%	-10%	10	10%	-5%
O=C(Nc1ccc(NC(=O)c2cccs2)cc1)c1cccnc1	-5%	-12%	-19%	2	-14%	-24%
COc1cc(OC)c(NC(=O)Cn2c(=O)oc3cc(S(=O)(=O)N4CCCC4)ccc32)cc1Cl	x	x	u	x	x	18µM*
CC(C)OCC1CC(CC(=O)Nc2ccc([N+](=O)[O-])cc2)C(=O)O1 (stereo not given)	4%	8%	2%	2	2%	-8%
O=C(CSc1nc2ccccc2c(=O)n1Cc1ccc(F)cc1)NCc1cccs1	17%	7%	2%	-3	1%	1%
COc1ccc(CCn2c(=S)[nH]c(=O)c3cccnc32)cc1OC	x	u	0.22µM*	x	u	0.1µM*
O=C(C1CCN(Cc2ccc(F)cc2)CC1)N(CCc1ccccc1)Cc1ccccc1	-28%	-28%	23µM*	-89*	-30%	16µM*
O=C(COc1ccc(F)cc1)NCc1ccc2c(c1)CCN2C(=O)c1ccccc1	x	x	10%	x	x	6%
COc1ccc(C(=O)Nc2nc(C)c(C)s2)cc1OC	u	-3%	u	-7	-2%	u
COc1ccc(C(=O)c2sc(NC(C)C)nc2N)cc1OC	u	-4%[9.24 µM]	u	-109*	u	23µM*
CCCCCNC(=O)C(C1CC1)n1c(=O)c(-c2cc3ccccc3[nH]2)nc2ccccc21 (stereo not given)	x	u	u	-3	u	u
